SARS PLpro yeast = SARS-CoV PLP inhibition in yeast | AID 485353 | 0.19% of 330,000 active | S. cerevisiae expressing SARS-CoV PLpro, growth rescue | Potency, µM (doses to about 32.9 µM), for inactives: at the highest dose activity, positive = growth rescue, hits mostly activators; calls by dose curve; also: 0% is about no effect; nearly all actives have a fitted effect of over 55% in size
Sm TGR inh = blocks Schistosoma mansoni thioredoxin glutathione reductase; 3% of 360,000 active; Potency, µM (top dose mostly 114 µM), for the others: top-dose activity change, negative = inhibition, actives largely listed as inhibitors; AID 485364; purified TGR, DTNB reduction, TNB absorbance 405 nm; active = well fitted inhibition curve with a large enough effect; inconclusive = small, poorly fitted or top-dose-only effect; inactive = no such curve, though single readings can be large or run the other way; also: % is scaled to controls: 0 for no effect and ±100 for the full control effect; nearly all actives have a fitted effect of over 60% in size
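First, TGR (20 nM dispensed) and NADPH were mixed with compound. Second, a 15 min room-temperature incubation followed. Third, further NADPH and then DTNB were added to start the reaction. Finally, TNB absorbance was monitored kinetically.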
* hit, by the source's call; ? = inconclusive; · = no result given. Compounds with a hit are over-represented: about 3% of the library has one in this group of screens. Potency is read from the fitted curve at half-maximal effect.

SMILES	SARS PLpro yeast	Sm TGR inh
Cc1ccc(-n2ncc3c(Nc4cccc(Cl)c4)ncnc32)c(C)c1	·	15%
CC(C)(C)c1cc(CCC(=O)NNC(=S)NC(=O)c2ccccc2)cc(C(C)(C)C)c1O	5µM*	-11%
CCOc1ccc(CC(=O)NC2CC(C)(C)N(C)C(C)(C)C2)cc1OCC	3%	0%
C/C(CC(=O)N1CCN(C=O)CC1)=N\NC(=O)c1cc2ccccc2cc1O	14µM*	-21%
O=C(O)c1cccc(-n2cccc2/C=C/[N+](=O)[O-])c1	3%	4.5µM*
COc1ccc(NC(=O)Cn2c(=O)n(CCc3ccccc3)c(=O)c3c4c(sc32)CCCC4)cc1	·	-2%
CCCc1noc(-c2ccc(NCc3ccc(C)cc3)c([N+](=O)[O-])c2)n1	·	0%
CN1CCN(Cc2c(O)ccc3cc(-c4ccccc4)c(=O)oc23)CC1	·	-12%
Brc1ccc(CNCCCSc2nnnn2-c2ccccc2)cc1	·	-1%
Cc1ccc(S(=O)(=O)c2nc(-c3ccco3)oc2SCC(C)C)cc1	·	-15%
CCCCCSc1ncnc2c1sc1nc(N3CCOCC3)c3c(c12)CCCC3	·	1%
CC1CCCN(S(=O)(=O)c2cc3c(cc2Cl)NC(=O)CO3)C1 (centres undefined)	·	8%
O=C(C[n+]1ccccc1)Nc1ccccc1[N+](=O)[O-]	5%	?
Cc1ccc(-c2c(C#N)c(N)nc3c2CCCCCC3)o1	-1%	-7%
Cc1ccc(C)c(NC(=O)C2C3C=CC(O3)C2C(=O)O)c1 (centres undefined)	-22%	45µM*
Cc1ccc(C(=O)c2cn(Cc3cccc(F)c3)c3nc(C)ccc3c2=O)cc1	·	8%
O=C(NC(=S)Nc1c(Cl)ccc2nsnc12)c1ccco1	4%	25µM*
COc1ccc(C2=NN(C(=O)c3ccco3)C(c3cc4ccccc4nc3Cl)C2)cc1 (centres undefined)	-2%	45µM*
CC1Cc2ccccc2N1C(=S)NC(=O)c1ccco1 (centres undefined)	-1%	-16%
CCN(C(=O)c1c(C)cc(=O)oc1C)c1ccc2c(c1)OCO2	7%	0%
COCCNC(=O)CCN1C(=O)c2cccnc2Oc2ccc(C)cc21	·	2%
O=S(=O)(c1ccc(F)cc1)N1CCCNCC1	1%	-35%
COc1ccc(C(c2nnnn2C2CCCC2)N2CCc3ccccc3C2)cc1OC (centres undefined)	-7%	?
CCOC(=O)c1cc2c(=O)n3ccccc3nc2n(Cc2ccco2)c1=NC(=O)c1ccccc1OC	3%	5.6µM*
COc1ccc(-c2cc(-c3ccc(O)cc3)nc(N)c2C#N)cc1OC	0%	-31%
SMILES	SARS PLpro yeast	Sm TGR inh
Cc1ccc(Cn2c(CNS(=O)(=O)c3c(C)cc(C)cc3C)nc3cccnc32)cc1	·	0%
CCOC(=O)C1CCN(c2cc(C)nc3c(-c4ccccc4OC)c(C)nn23)CC1	·	-4%
COC(=O)c1c(SC)nc2ccccc2c1OCc1cccc(C)c1	·	9%
CCCn1c(SCC(=O)N2CCCc3ccccc32)nnc1-c1ccco1	6%	?
CCOc1cc(/C=C2/C(=O)ON=C2C)ccc1O	2%	-15%
CCOc1ccc(NC(=O)Cc2ccc(-n3c(C)nc4cccnc43)cc2)cc1	·	3%
O=C1C2C3C=CC(C3)C2C(=O)N1c1ccccc1 (centres undefined)	?	-2%
COc1cccc2sc(N3CCN(C(=O)CS(=O)(=O)c4ccc(Cl)cc4)CC3)nc12	·	0%
CSc1ccccc1OCc1cc(C(=O)N2CCN(c3ncccn3)CC2)no1	3%	40µM*
COc1ccc(CN2CCNC(=O)C2CC(=O)NCc2cc(C)n(C)n2)c(F)c1 (centres undefined)	?	20µM*
COCCCn1c(N)c(C(=O)NCc2ccco2)c2nc3ccccc3nc21	4%	7.1µM*
O=C(Nc1ccccc1)NN(C(=O)CCl)c1ccccc1	22%	3.5µM*
c1cc(CNCCc2ccc3c(c2)OCO3)ccn1	0%	45µM*
CP(=O)(Nc1cc(Cl)ccc1Cl)c1nc2c(s1)CCCC2 (centres undefined)	-5%	8.9µM*
O=C(CSc1nc2c([nH]c3ccccc32)c(=O)n1-c1ccc(Cl)cc1)NCc1ccccc1	·	0%
Cc1sc(-n2cccc2)c(C(C)NC(=O)Nc2ccccc2Cl)c1C (centres undefined)	·	-1%
CC1CCCCN1CCCNC(=O)c1sc2ncccc2c1-n1cccc1 (centres undefined)	·	4%
O=C(/C=C/c1ccco1)Nc1cccc(NC(=O)/C=C/c2ccco2)n1	-1%	-36%
CCOC(=O)C(CC)Sc1nnc2[nH]c(=O)cc(C)n12 (centres undefined)	·	12%
O=C(O)c1cccc(-n2cccc2/C=C\[N+](=O)[O-])c1	0%	?
O=C(Nc1cccc(-c2nc3cccnc3s2)c1)c1cccc(Br)c1	·	-33%
